# In the library only some 1.8% were active in any assay of this set; here they are far more common.
# CendR NRP1 mod = modulators of CendR peptide binding to NRP-1, primary screen, biochemical, fluorescence polarization, uHTS | Neuropilin-1 (Homo sapiens), O14786 | FAM-RPARPAR peptide binding to NRP-1 | inhibition, % at 25 µM | 360,000 tested, 0.85% active;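 active = inhibition or corrected inhibition above about 18%, plus a signal ratio from 0.5 to 1.5, limit read from the data, passing the limit was not always enough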
# Target sequence (O14786 whole entry, looked up): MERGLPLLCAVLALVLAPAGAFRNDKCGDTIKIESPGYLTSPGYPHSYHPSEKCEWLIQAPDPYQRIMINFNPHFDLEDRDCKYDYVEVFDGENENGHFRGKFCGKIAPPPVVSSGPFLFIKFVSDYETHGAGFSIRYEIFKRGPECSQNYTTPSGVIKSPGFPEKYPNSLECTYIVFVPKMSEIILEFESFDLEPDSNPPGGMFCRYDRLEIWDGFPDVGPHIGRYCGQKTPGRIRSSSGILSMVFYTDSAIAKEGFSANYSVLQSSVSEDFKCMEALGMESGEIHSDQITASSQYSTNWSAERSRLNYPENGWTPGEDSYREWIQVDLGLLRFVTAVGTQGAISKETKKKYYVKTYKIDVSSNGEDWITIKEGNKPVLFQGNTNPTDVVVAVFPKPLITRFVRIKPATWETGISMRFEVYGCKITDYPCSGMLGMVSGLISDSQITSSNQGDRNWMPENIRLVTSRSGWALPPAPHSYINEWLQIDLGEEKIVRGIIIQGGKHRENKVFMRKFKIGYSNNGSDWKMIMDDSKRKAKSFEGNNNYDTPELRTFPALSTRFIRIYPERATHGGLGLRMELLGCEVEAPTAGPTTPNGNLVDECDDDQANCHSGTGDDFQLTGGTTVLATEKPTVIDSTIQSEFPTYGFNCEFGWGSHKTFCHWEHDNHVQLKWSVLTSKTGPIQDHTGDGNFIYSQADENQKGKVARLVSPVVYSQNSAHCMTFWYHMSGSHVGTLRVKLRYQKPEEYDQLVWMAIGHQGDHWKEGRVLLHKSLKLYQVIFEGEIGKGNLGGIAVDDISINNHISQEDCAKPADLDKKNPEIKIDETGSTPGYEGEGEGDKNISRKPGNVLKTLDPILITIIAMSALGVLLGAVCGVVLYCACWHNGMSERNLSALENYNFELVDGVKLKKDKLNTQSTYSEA
# ABCB6 inh MLPCN = ABCB6 transporter inhibitors, primary screen, K562-ABCB6 cells, flow cytometry, MLPCN library. fluorescence ratio to DMSO, % at 10 µM. ATP-binding cassette sub-family B member 6 (Homo sapiens), Q9NP58. K562-ABCB6 porphyrin accumulation, 1 h; stronger effect = lower value. 360,000 tested, 0.19% active;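 active = fluorescence ratio to DMSO below 75%, the collection mean minus 3 SD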;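 also: signal is porphyrin accumulated inside mitochondria; 100% equals median channel fluorescence of DMSO control wells; lower ratio means ABCB6 inhibition with less porphyrin fluorescence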
# hiPSC survival = enhancers of single-cell hiPSC survival, primary screen, ATPlite luminescence | 100% = ROCK inhibitor wells, 0% = DMSO | survival enhancement, % at 20 µM | 360,000 tested, 0.044% active; in the data active = survival enhancement above about 18%;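 also: cells exposed to compounds for 16 hours before the ATP read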
# INS-1E GSIS act = GLuc luminescence reporter in INS-1E cells, primary screen for activators of glucose-dependent secretion of insulin; INS-1E GLuc reporter insulin secretion, 2-3 h; activation, % at 16.6 µM; 370,000 tested, 0.61% active; AID 743287, 2014;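 active = lowest replicate activation of at least 40%, so every replicate reaches that level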;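 also: 0% = median of neutral control wells and 100% = median of IBMX positive control wells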
# ARNT TACC3 PPI = disruptors of ARNT/TACC3 protein interaction, primary screen, biochemical, AlphaScreen, single concentration; Transforming acidic coiled-coil-containing protein 3 (Homo sapiens), Q9Y6A5; AlphaScreen His-ARNT PAS-B/GST-TACC3 binding, luminescence; TACC3 fragment carries E629A point mutation; inhibition, % at 9.99 µM; 390,000 tested, 0.66% active;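 active = mean inhibition of replicates at least 50% and at least half of replicates each reaching 50%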;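 also: 0% = complete ARNT plus TACC3 wells and 100% = ARNT alone without TACC3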
# An asterisk follows results filed as active; x = not tested or not shown.
SMILES,CendR NRP1 mod,ABCB6 inh MLPCN,hiPSC survival,INS-1E GSIS act,ARNT TACC3 PPI
Cc1ccc(CSc2ccc3nnc(-c4ccccn4)n3n2)cc1,-1.2,101.0,0.2,-34.8,11.4
CC(C)(C)c1ccc(C(=O)CCCSC2=C(C#N)C(c3ccco3)C3=C(CCCC3=O)N2)cc1 (stereo not given),4.0,57.0*,-0.7,x,-0.7
CCOc1ccc(/C=c2\sc3nc(-c4ccco4)nn3c2=O)cc1OCC,-31.6,98.0,0.2,8.1,-4.5
O=[N+]([O-])c1ccccc1C=NNc1ccccc1,2.1,101.0,1.9,-7.1,13.8
CN(C)S(=O)(=O)c1cccc(NC(=S)N/N=C/c2cc(Br)ccc2O)c1,-39.5,94.0,-0.6,-22.7,62.4*
C=C1CN(CC(=O)OC)S(=O)(=O)c2ccccc21,10.6,85.0,0.5,-5.4,-3.0
COc1ccc(NC(=O)N(C)C[C@@H]2Oc3c(NS(=O)(=O)c4ccc(F)cc4)cccc3C(=O)N([C@@H](C)CO)C[C@H]2C)cc1,x,x,x,-4.7,10.6
O=C(Cc1cccs1)N/N=C/c1ccccc1,-10.2,92.0,-0.7,x,-4.2
CCc1ccc(S(=O)(=O)/N=C2\C=C(Nc3cccc(C(=O)O)c3)C(=O)c3ccccc32)cc1,40.7*,102.0,-0.4,-51.4,68.5*
Cc1ccc(NC(=O)c2ccc([N+](=O)[O-])cc2)cc1S(=O)(=O)N(C)C,-0.5,101.0,0.6,5.9,-10.0
CCOC(=O)Nc1cccc(OCC(=O)Nc2ccc3c(c2)CCC3)c1,-2.7,98.0,0.1,44.9*,-7.3
O=C(C[C@@H]1C[C@@H]2c3cc(NC(=O)Cc4ccncc4)ccc3O[C@@H]2[C@@H](CO)O1)NCc1ccccn1,x,x,x,-26.6,x
COCCCNC(=O)[C@]1(Cc2ccccc2N=[N+]=[N-])N=C(c2ccc(OCCCO)cc2)O[C@@H]1c1ccccc1,x,x,x,x,0.7
CO[C@H]1CN(C)C(=O)c2ccc(NS(=O)(=O)c3ccccc3C)cc2OC[C@H](C)N(C)C[C@H]1C,x,x,x,-0.8,-4.9
O=C(N/N=C/c1cc([N+](=O)[O-])ccc1O)c1cccc(N2CCCC2=O)c1,4.1,94.0,-0.4,16.6,77.8*
C=CCNC(=O)C1CC2Cn3c(nc4cc5ccccc5cc43)C2N1C (stereo not given),18.9*,94.0,0.6,-13.7,-1.4
O=C(NCCCn1ccnc1)c1ccc(Cl)cc1[N+](=O)[O-],6.8,97.0,2.0,-0.4,x
CO[C@H]1CN(C)C(=O)c2cc(NS(=O)(=O)c3ccc(C)cc3)ccc2OC[C@@H](C)N(Cc2nccs2)C[C@H]1C,x,x,x,-26.1,-23.2
CNc1nc(Cl)nc2c1ncn2-c1ccccc1,6.7,101.0,-1.6,86.8*,-0.6
O=C(Nc1ccc(Cl)cc1)Nc1nnc(-c2ccncc2)s1,-27.7,89.0,2.6,46.7,-10.0
COCCOC(=O)C1=C(C)NC(=O)N(C(C)=O)C1c1ccc(Cl)cc1 (stereo not given),-13.5,101.0,2.2,55.7*,7.5
COc1ccc([C@H]2CC(=O)C=C(c3ccc4c(c3)OCCO4)C2)cc1,26.1*,97.0,0.2,-7.4,0.9
COc1ccc(NC(=O)CSc2c(C)nn(-c3nnc(C)c(=O)[nH]3)c2C)cc1,2.6,99.0,4.3,x,60.4*
CCOC(=O)c1c(OCC)[nH]c2c1cc(O)c1ccccc12,-5.5,97.0,1.7,x,33.1*
O=C1/C(=C/c2ccncc2)CCC/C1=C\c1ccncc1,-17.9,106.0,89.7*,-23.9,8.1
SMILES,CendR NRP1 mod,ABCB6 inh MLPCN,hiPSC survival,INS-1E GSIS act,ARNT TACC3 PPI
COc1ccc(S(=O)(=O)NC(=O)C2(C)CCN2C(=O)Cc2ccccc2Cl)cc1OC (stereo not given),7.5,96.0,-2.3,8.9,x
CC(Oc1ccccc1)c1ccnc2nc(N3CCOCC3)nn12 (stereo not given),13.1,96.0,-1.5,-13.3,3.1
CC(C)NC(=O)N(C)C[C@H]1OCCCC[C@H](C)Oc2ccc(NC(=O)NC3CCCCC3)cc2C(=O)N([C@@H](C)CO)C[C@H]1C,x,x,x,-7.6,-5.7
CN1C[C@@H]2C(c3ccc(Cl)nc3)C3(c4cccnc4)CC2(C3)[C@H]1c1ccccc1 (stereo not given in full),10.4,98.0,0.7,2.1,2.7
CC(=O)OCCNc1cc(Sc2nc3ccccc3[nH]2)c2nonc2c1[N+](=O)[O-],1.9,97.0,0.1,121.2*,17.4
O=C(O)c1ccc(NC2=C/C(=N/S(=O)(=O)c3ccccc3)c3ccccc3C2=O)cc1,36.6*,111.0,-0.9,-53.5,33.6
Cc1ccc(S(=O)(=O)N2C[C@H]3[C@H]4C(=O)N(c5ccccc5)C(=O)[C@H]4CC(=O)[C@H]3[C@@H]2c2cccc3ccccc23)cc1,8.4,101.0,-0.8,5.2,x
O=C(NCc1ccccc1)c1ccccc1C(=O)c1ncc[nH]1,27.4*,99.0,2.9,-3.6,-2.7
COc1cc(Br)cc(/C=N/N(CCO)C2=NS(=O)(=O)c3ccccc32)c1OC,9.4,92.0,-0.6,5.7,1.6
O=C(Nc1cccc(Cl)c1)N1C[C@H]2[C@@H](c3ccccc31)[C@H](CO)N2C(=O)C1CC1,x,x,x,-4.9,4.7
COc1ccc(CCNc2ccncn2)cc1OC,-8.2,98.0,-0.6,45.4*,-12.3
CCOc1nc(-c2ccccc2)c2cc(Br)ccc2n1,3.4,97.0,0.8,47.5*,-17.7
CCCCCCCCCOC(=O)C(CC(=O)O)N1CCOCC1 (stereo not given),32.1*,106.0,-2.9,6.0,0.9
CSc1nsc(SCC(=O)Nc2ccc(Cl)c(C(=O)O)c2)n1,6.4,93.0,0.3,8.6,-3.4
COc1cccc(C#Cc2ccc3c(c2)O[C@H](CN(C)C(=O)c2ccccn2)[C@H](C)CN([C@@H](C)CO)S3(=O)=O)c1,x,x,x,3.4,22.2
Cc1ccccc1NC(=S)N1CCN(Cc2ccc3c(c2)OCO3)CC1,30.1*,99.0,0.3,-2.6,3.1
COc1ccc(NC(=O)N(C)C[C@@H]2OCCCC[C@H](C)Oc3ccc(NC(=O)Nc4ccccc4)cc3C(=O)N([C@H](C)CO)C[C@@H]2C)cc1,x,x,x,1.7,2.2
O=C(Nc1nnc(-c2ccc(F)cc2)o1)c1ccc(S(=O)(=O)N2CCOCC2)cc1,-3.6,93.0,0.1,x,1.8
N/C(=N\OC(=O)c1ccccc1Cl)c1ccccn1,-78.3,102.0,-5.8,7.2,-7.3
CCOC(=O)[C@H]1[C@H]2COc3ccccc3[C@@H]2N2C(=O)[C@@H](C)NC(=O)[C@@]12C,28.1*,95.0,-2.6,4.7,-4.8
Cc1cc(NC(=O)CCC(=O)N(Cc2ccco2)C2(C(=O)NC3CCCC3)CCCCC2)no1,19.4*,95.0,-0.4,-4.6,-1.4
O=C(NCCN1CCOCC1)C12CC3CC(C1)CC(c1ccccc1)(C3)C2,44.3*,95.0,-0.2,11.0,-0.6
CCc1ccc(C2CC(c3ccccc3)Nc3nc(N)nn32)cc1 (stereo not given),-10.3,97.0,-1.6,7.6,-5.3
C=CCn1c(SCCN2C(=O)c3ccccc3C2=O)nc2scc(-c3ccc(F)cc3)c2c1=O,4.7,94.0,-0.6,6.1,55.5*
CCOC(=O)Nc1ccc2c(c1)N(C(=O)CCN1CCN(C)CC1)c1ccccc1S2,4.4,206.0,5.3,x,-1.8
CCCc1cn(CC[C@@H]2CC[C@@H](NC(=O)C3CCCC3)[C@@H](CO)O2)nn1,x,x,x,-1.3,1.2
COC(C/C=C/[C@H](O)[C@@H](C)OCc1ccccc1)OC,1.7,99.0,-2.5,0.1,-4.5
